PubChem BioAssay (Tox21)
Inconclusive results are not listed. Activity calls are given as the source filed them. Unless noted, calls follow the shape of the dose curve; as a rule, active = well fitted curve in the direction sought with a large enough effect in the repeat runs; inconclusive = weak or mixed curves; inactive = no such curve, though single readings can be large; an effect the other way counts as inactive or inconclusive.
% is scaled to controls: 0 for no effect and ±100 for the full control effect.

Tested on: not listed separately
Assay: qHTS assay to identify small molecule antagonists of the retinoic acid receptor (RAR) signaling pathway (AID 1159552; also: nearly all actives have a fitted effect of over 50% in size)
Settings: C3RL4 RARE luciferase reporter, retinol-stimulated, 6 h; series mostly up to 92.4 µM; activity, negative = inhibition: at the top concentration
Procedure, shortened: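 Antagonism of retinol-induced RARE reporter activity was measured in C3RL4 cells. Exposure to compounds and 1 uM final retinol lasted 6 hr at 37 C, with luminescence as endpoint.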
For `COC(=O)Nc1nc2ccc(C(=O)c3cccs3)cc2[nH]1`, the “activity, negative = inhibition” value was 4% [at 42.5 µM] (inactive).
With `CCOC(=O)CC(=O)C(=O)OCC` the “activity, negative = inhibition” value was -20.1% (inactive).
With `CC(C)CCCCCCOC(=O)CCCCC(=O)OCCCCCCC(C)C` the “activity, negative = inhibition” value was -12.1% (inactive).
With `CCCCC(=O)O[C@]1(C(=O)CO)CC[C@H]2[C@@H]3CCC4=CC(=O)CC[C@]4(C)[C@H]3[C@@H](O)C[C@@]21C` the “activity, negative = inhibition” value was -24.2% [at 42.5 µM] (inactive).
In the case of `CCC(C(=O)OCCN(CC)CC)c1ccccc1` (stereo not drawn), the “activity, negative = inhibition” value is reported as 7.8% [at 42.5 µM] (inactive).
With `CCOC(=O)c1ccccc1C` the “activity, negative = inhibition” value was 3.38% (inactive).
With `C[N+](C)(C)CCOC(N)=O` the “activity, negative = inhibition” value was -2.55% [at 42.5 µM] (inactive).
For `CN1C(=O)CC(C)(c2ccccc2)C1=O` (stereo not drawn), the “activity, negative = inhibition” value was 0.686% [at 42.5 µM] (inactive).
With `COc1cc2c(cc1OC)-c1cc(=Nc3c(C)cc(C)cc3C)n(C)c(=O)n1CC2` the “activity, negative = inhibition” value was 12.7% [at 42.5 µM] (inactive).
For `O=C(CCC1CCN(Cc2ccccc2)CC1)c1ccc2c(c1)NCCCC2`, the “activity, negative = inhibition” value was 6.8% [at 42.5 µM] (inactive).
In the case of `Cc1occc1C(=O)Nc1ccc(C(=O)N2CCC(F)(F)/C(=C\C(=O)N3CCC(N4CCCCC4)CC3)c3ccccc32)cc1`, the “activity, negative = inhibition” value is reported as -25.6% [at 42.5 µM] (inactive).
With `CCCCCCCCCCOS(=O)(=O)O` the “activity, negative = inhibition” value was 39.5% (inactive).
For `CC(CCc1ccc2c(c1)OCO2)NN` (stereo not drawn), the “activity, negative = inhibition” value was 24.9% [at 42.5 µM] (inactive).
With `Cc1cnc(C)c(C)n1` the “activity, negative = inhibition” value was -1.25% (inactive).
With `CC(C)C(=O)O` the “activity, negative = inhibition” value was -2.92% (inactive).

Tested on: not listed separately
Assay: qHTS assay to identify small molecule agonists of the retinoic acid receptor (RAR) signaling pathway (AID 1159553)
Settings: C3RL4 RARE luciferase reporter, agonist, 6 h; series mostly up to 73.3 µM; activation: at the top concentration
Procedure, shortened: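 C3RL4 cells carrying a RARE luciferase reporter were plated overnight at 37 C, then exposed to compounds in DMSO for 6 hr at 37 C and 5% CO2. Luminescence was read 30 min after luciferase reagent addition at room temperature.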
With `Cc1cc(S(=O)(=O)O)ccc1N=Nc1c(O)ccc2ccccc12` the “activation” value was -0.0854% (inactive).
For `COC(=O)Nc1nc2ccc(C(=O)c3cccs3)cc2[nH]1`, the “activation” value was 8.89% (inactive).
For `CN(C)CCOC1=Cc2ccccc2Sc2ccc(Cl)cc21`, the “activation” value was -12.5% (inactive).
With `CCOC(=O)CC(=O)C(=O)OCC` the “activation” value was 3.55% (inactive).
With `O=C(N/N=C/c1ccc([N+](=O)[O-])o1)c1ccc(O)cc1` the “activation” value was -3.93% (inactive).
In the case of `CC(C)CCCCCCOC(=O)CCCCC(=O)OCCCCCCC(C)C`, the “activation” value is reported as -1.47% (inactive).
For `CCNC(=O)N1CCN(CCCC(c2ccc(F)cc2)c2ccc(F)cc2)CC1`, the “activation” value was -9.53% (inactive).
With `C[C@]12CCC(=O)C=C1C=C[C@@H]1[C@@H]2CC[C@@]2(C)[C@H]1CC[C@@]21CCC(=O)O1` the “activation” value was -3.08% (inactive).
In the case of `CCc1cccc(N(C)C(N)=Nc2cccc3ccccc23)c1`, the “activation” value is reported as -10.8% (inactive).
For `CCCCC(=O)O[C@]1(C(=O)CO)CC[C@H]2[C@@H]3CCC4=CC(=O)CC[C@]4(C)[C@H]3[C@@H](O)C[C@@]21C`, the “activation” value was -12.2% (inactive).
In the case of `CC(=O)[C@H]1CC[C@H]2[C@@H]3C=CC4=CC(=O)CC[C@@]4(C)[C@@H]3CC[C@]12C`, the “activation” value is reported as 0.499% (inactive).
In the case of `C=CCNc1nc(NCC=C)nc(N2CCN(C(c3ccc(F)cc3)c3ccc(F)cc3)CC2)n1`, the “activation” value is reported as 2% (inactive).
In the case of `CCC(C(=O)OCCN(CC)CC)c1ccccc1` (stereo not drawn), the “activation” value is reported as 0.261% (inactive).
For `CCOC(=O)c1ccccc1C`, the “activation” value was -4.06% (inactive).
In the case of `C[N+](C)(C)CCOC(N)=O`, the “activation” value is reported as 0.184% (inactive).
In the case of `CN1C(=O)CC(C)(c2ccccc2)C1=O` (stereo not drawn), the “activation” value is reported as -1.08% (inactive).
For `CC(=O)[C@H]1CC[C@H]2[C@@H]3C[C@H](C)C4=CC(=O)CC[C@]4(C)[C@H]3[C@@H](O)C[C@]12C`, the “activation” value was -6.47% (inactive).
With `O=C(CCC1CCN(Cc2ccccc2)CC1)c1ccc2c(c1)NCCCC2` the “activation” value was -7.21% (inactive).
In the case of `Cc1occc1C(=O)Nc1ccc(C(=O)N2CCC(F)(F)/C(=C\C(=O)N3CCC(N4CCCCC4)CC3)c3ccccc32)cc1`, the “activation” value is reported as -5.11% [at 34.3 µM] (inactive).
In the case of `CCCCCCCCCCOS(=O)(=O)O`, the “activation” value is reported as -1.03% (inactive).
With `Cc1cnc(C)c(C)n1` the “activation” value was 5.77% [at 94.8 µM] (inactive).

Tested on: not listed separately
Assay: qHTS assay to identify small molecule antagonists of the estrogen related receptor (ERR) signaling pathway - cell viability counter screen (AID 1224818);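 also: viability measured after 17.5 h of compound exposure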
Settings: ERR reporter cell line viability counter screen; series mostly up to 46.1 µM; viability change, negative = cytotoxic: at the top concentration
Procedure, shortened: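 ERR reporter cells plated 6 h at 37 C/5% CO2, then compounds in DMSO pin-transferred and incubated 17.5 h at 37 C. Viability read as CellTiter-Fluor fluorescence after 30 min at 37 C.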
For `CCCc1c(OCCCOc2ccc(OCC(=O)O)cc2)ccc(C(C)=O)c1O`, the “viability change, negative = cytotoxic” value was 5.3% (inactive).
With `COC(=O)Nc1nc2ccc(C(=O)c3cccs3)cc2[nH]1` the “viability change, negative = cytotoxic” value was -20.3% (inactive).
For `CCc1cccc(N(C)C(N)=Nc2cccc3ccccc23)c1`, the “viability change, negative = cytotoxic” value was 4.83% (inactive).
In the case of `CCC1(C)CC(=O)NC1=O` (stereo not drawn), the “viability change, negative = cytotoxic” value is reported as -3% (inactive).
In the case of `C[N+](C)(C)CCOC(N)=O`, the “viability change, negative = cytotoxic” value is reported as -2.42% (inactive).
With `COc1cc2c(cc1OC)-c1cc(=Nc3c(C)cc(C)cc3C)n(C)c(=O)n1CC2` the “viability change, negative = cytotoxic” value was -18.2% (inactive).

Tested on: not listed separately
Assay: qHTS assay to identify small molecule antagonists of the estrogen related receptor (ERR) signaling pathway (AID 1224819; also: nearly all actives have a fitted effect of over 50% in size; also: potency is read from the fitted curve at half-maximal effect;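 as to activity change, negative = inhibition: luminescence from an ERR-driven luciferase reporter measured with One-Glo reagent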)
Settings: ERR reporter cell line, luciferase inhibition; series mostly up to 46.1 µM; activity change, negative = inhibition: at the top concentration
Text: National Center for Advancing Translational Sciences [NCATS]
NIH Chemical Genomics Center [NCGC]
U.S. Environmental Protection Agency [EPA]
National Institutes of Environmental Health Sciences [NIEHS]
National Toxicology Program [NTP]
U.S. Food and Drug Administration [FDA]
Estrogen related receptors (ERRs), the first orphan nuclear receptors discovered, play an important role in the control of cellular energy metabolism. ERRs are required for high-energy production in response to the environmental challenges. ERR-alpha was also identified as an adverse marker for breast cancer progression; ERR-alpha-positive tumors have a poor prognosis. To screen and to identify environmental compounds that perturb the ERR signaling pathways could provide valuable information for potential therapeutic or preventive measures in the treatment of metabolic disease. For identifying ERR antagonists, ERR cell line (provided by NTP) has been used to screen LOPAC library.
Tox21 Assay Protocol Summary:
The ERR cells were dispensed at 2,000 cells/5 ul/well in 1536-well white plates using a Multidrop dispenser. After the assay plates were incubated at a 37 C/5% CO2 incubator for 6 hours, 23 nL of compounds dissolved in DMSO, positive and negative controls or DMSO only was transferred to the assay plate by a pin tool. The plates were incubated at 37 C for 18 hours. 4 ul/well of One-Glo reagent was added into the assay plates using a Flying Reagent Dispenser. After 30 min incubation at room temperature, the luminescence intensity in the plates was measured using a ViewLux plate reader.
For `CCCc1c(OCCCOc2ccc(OCC(=O)O)cc2)ccc(C(C)=O)c1O`, the “activity change, negative = inhibition” value was -3.35% (inactive).
For `COC(=O)Nc1nc2ccc(C(=O)c3cccs3)cc2[nH]1`, the “activity change, negative = inhibition” value was -6.71% (inactive).
In the case of `CCNC(=O)N1CCN(CCCC(c2ccc(F)cc2)c2ccc(F)cc2)CC1`, the Potency is reported as 8.1 µM (active).
In the case of `COc1cc2c(cc1OC)-c1cc(=Nc3c(C)cc(C)cc3C)n(C)c(=O)n1CC2`, the Potency is reported as 17.4 µM (active).

Tested on: not listed separately
Assay: qHTS assay to identify small molecule agonists of the estrogen related receptor (ERR) signaling pathway (AID 1224820)
Settings: ERR reporter cell line, luciferase agonist mode; series mostly up to 46.1 µM; activation: at the top concentration
Procedure, shortened: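 ERR reporter cell line (from NTP), 2,000 cells/well, incubated 6 h before compound addition, then 18 h at 37 C. Luminescence measured 30 min after One-Glo reagent at room temperature.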
In the case of `CCCc1c(OCCCOc2ccc(OCC(=O)O)cc2)ccc(C(C)=O)c1O`, the “activation” value is reported as -3.44% (inactive).
For `COC(=O)Nc1nc2ccc(C(=O)c3cccs3)cc2[nH]1`, the “activation” value was -13.9% (inactive).
For `CCNC(=O)N1CCN(CCCC(c2ccc(F)cc2)c2ccc(F)cc2)CC1`, the “activation” value was -64.1% (inactive).
For `COc1cc2c(cc1OC)-c1cc(=Nc3c(C)cc(C)cc3C)n(C)c(=O)n1CC2`, the “activation” value was -74.1% (inactive).

Tested on: estrogen-related receptor alpha (ERRalpha) with PGC-1alpha coactivator, human
Assay: qHTS assay to identify small molecule antagonists of the estrogen related receptor signaling pathway with the pleiotropic PPARgamma coactivator (PGC) (AID 1224821; calls by dose curve;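 also: lower luminescence signal means antagonism of PGC/ERR signalling; nearly all actives have a fitted effect of over 50% in size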)
Settings: ERR/PGC reporter cell line, luciferase, antagonist mode; series mostly up to 46.1 µM; activity change, negative = inhibition: at the top concentration
Procedure, shortened: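 PGC/ERR reporter cell line, plated 6 h before compound addition, then exposed 18 h at 37 °C. Luciferase activity read by luminescence 30 min after One-Glo addition; decrease indicates antagonism.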
With `CCCc1c(OCCCOc2ccc(OCC(=O)O)cc2)ccc(C(C)=O)c1O` the “activity change, negative = inhibition” value was -2.04% (inactive).
With `COC(=O)Nc1nc2ccc(C(=O)c3cccs3)cc2[nH]1` the “activity change, negative = inhibition” value was 159% (inactive).
In the case of `COc1cc2c(cc1OC)-c1cc(=Nc3c(C)cc(C)cc3C)n(C)c(=O)n1CC2`, the “activity change, negative = inhibition” value is reported as 13.3% (inactive).

Tested on: not listed separately
Assay: qHTS assay to identify small molecule antagonists of the estrogen related receptor signaling pathway with the pleiotropic PPARgamma coactivator (PGC) cell viability counter screen (AID 1224822)
Settings: ERR/PGC reporter cell line viability counter screen; series mostly up to 46.1 µM; viability change, negative = cytotoxic: at the top concentration
Procedure, shortened: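 PGC/ERR cells were seeded at 2,000 cells/well, rested 6 h at 37 C/5% CO2, then given compounds in DMSO by pin tool and incubated 17.5 h at 37 C. Viability came from CellTiter-Fluor fluorescence after 30 min.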
For `CCCc1c(OCCCOc2ccc(OCC(=O)O)cc2)ccc(C(C)=O)c1O`, the “viability change, negative = cytotoxic” value was 10.6% (inactive).
In the case of `COC(=O)Nc1nc2ccc(C(=O)c3cccs3)cc2[nH]1`, the “viability change, negative = cytotoxic” value is reported as -36.3% (inactive).
With `CCc1cccc(N(C)C(N)=Nc2cccc3ccccc23)c1` the “viability change, negative = cytotoxic” value was -21.3% (inactive).
In the case of `CCC1(C)CC(=O)NC1=O` (stereo not drawn), the “viability change, negative = cytotoxic” value is reported as 5.59% (inactive).
In the case of `C[N+](C)(C)CCOC(N)=O`, the “viability change, negative = cytotoxic” value is reported as 5.13% (inactive).
